# GLD-1 RNA inh: GLD-1-TGE RNA interaction inhibition (C. elegans); Q17339; purified GLD-1 + fluorescein TGE RNA, fluorescence polarization; inhibition, % at 5.96 µM; 0.44% of 320,000 active;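 active = percent inhibition above a per-plate cutoff, the plate mean of test compounds plus 3 SD, cut at about 30% in these data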
# Target sequence (Q17339 whole entry, looked up): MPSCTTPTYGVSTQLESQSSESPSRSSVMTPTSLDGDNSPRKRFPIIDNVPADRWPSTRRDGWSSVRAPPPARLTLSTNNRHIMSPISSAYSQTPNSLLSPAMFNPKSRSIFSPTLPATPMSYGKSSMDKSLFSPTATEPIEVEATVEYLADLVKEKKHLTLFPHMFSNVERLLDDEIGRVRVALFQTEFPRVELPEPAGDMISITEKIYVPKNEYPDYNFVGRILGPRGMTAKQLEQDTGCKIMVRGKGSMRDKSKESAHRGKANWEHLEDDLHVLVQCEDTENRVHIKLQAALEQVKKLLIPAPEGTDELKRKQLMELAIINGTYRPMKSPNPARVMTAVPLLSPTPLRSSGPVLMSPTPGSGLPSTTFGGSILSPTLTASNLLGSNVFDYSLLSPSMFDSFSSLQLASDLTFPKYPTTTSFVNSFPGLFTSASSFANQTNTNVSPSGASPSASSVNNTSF
# BCLXL inh: Bcl-xL (human) inhibition; inhibition, % at 10.9 µM; 0.7% of 320,000 active; GST-Bcl-xL / FITC-Bim BH3 peptide fluorescence polarization;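 active = inhibition above the mean of all tested compounds plus 3 SD, cutoff set per campaign, cut at about 30% in these data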;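 note: inhibitors lower millipolarization by displacing the labeled peptide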
# Mcl1 Bid PPI: disrupts binding of human Mcl-1 to Bid peptide | inhibition, % at 21.7 µM | 0.97% of 220,000 active | AID 1021 | Q07820 | TR-FRET Mcl-1/Bid-Dy647 peptide binding, 1536-well;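 active = compounds that cut the binding signal by more than half at the single screening dose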;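 note: His-tagged Mcl-1 with europium anti-His antibody binding Bid BH3 peptide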
# MCL1-BIM inh: inhibitors of human MCL1 binding to BIM-BH3 peptide; Q07820; GST-MCL1 / FITC-Bim-BH3 fluorescence polarization; inhibition, % at 10.9 µM; 0.68% of 320,000 active;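 active = inhibition above the mean inhibition of all tested compounds plus 3 SD, set per campaign, cut at about 40% in these data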;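 note: higher means more loss of mP so more displacement of Bim peptide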
# Mcl1 Noxa PPI: Mcl-1/Noxa interaction inhibition. Q07820. TR-FRET Mcl-1/Noxa peptide binding, 2 h. inhibition, % at 21.7 µM. 1.5% of 220,000 active;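 active = compounds that cut the protein-peptide binding signal by more than 50% relative to plate controls in a single-dose test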;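 note: His-tagged Mcl-1 with rhodamine Noxa BH3 peptide and terbium anti-His antibody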
# Bim-Mcl-1: human Bim-Mcl-1 interaction inhibition; Bead-based flow cytometry, Bim peptide-Mcl-1 binding; 0.1% of 190,000 active; inhibition, % at 10 µM; in the data active = inhibition above about 40%
# BCLXL inh confirm: counter-screen for MCL1 inhibitors: confirmation of human Bcl-xL inhibitors; inhibition, % at 10.9 µM; shares compounds with MCL1-BIM inh; GST-Bcl-xL / FITC-Bim BH3 peptide FP binding; 54% of 1,700 active; AID 2166;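 active = inhibition above a cutoff equal to the mean inhibition of all tested compounds plus 3 SD, cut at about 30% in these data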
# MCL1 inh confirm: MCL1-BIM-BH3 interaction inhibition, confirmation | shares compounds with MCL1-BIM inh | GST-MCL1 / FITC-Bim-BH3 fluorescence polarization | inhibition, % at 10.9 µM | 61% of 1,700 active | AID 2168;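 active = inhibition above the average of all tested compounds plus 3 SD, cut at about 40% in these data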
# GLD1 RNA confirm: GLD-1 TGE RNA interaction inhibition, confirmation. shares compounds with GLD-1 RNA inh. GLD-1/FL-TGE RNA fluorescence polarization, biochemical. inhibition, % at 5.96 µM. 10% of 550 active. AID 2459;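 active = average inhibition across triplicates above the hit cutoff set in the primary screen, cut at about 32% in these data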
# Hits are given with their value; i = inactive; nt = no result given; + = active, no number. Sampled rows, rich in hits. Any-hit rate of the full collection: about 2.3%.
SMILES,GLD-1 RNA inh,BCLXL inh,Mcl1 Bid PPI,MCL1-BIM inh,Mcl1 Noxa PPI,Bim-Mcl-1,BCLXL inh confirm,MCL1 inh confirm,GLD1 RNA confirm
CN(CCOc1ccc(Cl)c(Cl)c1)Cc1ccccc1,i,i,nt,i,nt,nt,nt,nt,nt
CC(=O)Nc1nc2n(n1)C(c1ccccc1)C=C(c1ccccc1)N2 (stereo unspecified),47.5,57.0,i,52.9,i,i,56.8,79.7,i
N#Cc1c(-c2ccco2)cc(-c2cccnc2)nc1N,44,46,i,75,62,i,i,i,i
CCCCn1c(=O)[nH]c2nc3cc(NC(C)=O)ccc3nc2c1=O,53.5,61.0,i,58.5,i,nt,75.3,94.8,102.5
CN(C)c1ccc(C(CNC(=O)c2ccc(-c3ccccc3)cc2)N2CCOCC2)cc1 (stereo unspecified),37,80,nt,89,nt,nt,i,i,i
N#CC1=C(N)C2=CCCC[C@H]2[C@H](c2cccc(F)c2)C1(C#N)C#N,37.3,44.1,i,45.0,i,i,i,i,i
O=C1CCCN1c1ccc(C(=O)N(Cc2nnc(-c3ccccc3Cl)o2)C2CC2)cc1,i,i,nt,i,nt,nt,nt,nt,nt
O=C(O)c1ccccc1N=Nc1ccc(O)cc1,39,58,nt,64,nt,nt,52,60,33
Cc1ccc(/C=C2/NC(=O)N(Cc3ccccc3)C2=O)o1,49.8,38.0,i,48.7,i,i,i,i,i
Cc1ccc2c3c(cccc13)-c1ccccc1C2=O,43.1,36.5,i,42.1,i,i,i,i,39.4
Cc1ccc(C2Nc3ccccc3NC3=C2C(=O)CC(C)(C)C3)c(O)c1 (stereo unspecified),51,47,nt,52,nt,nt,67,94,i
CCC(=O)OCCNc1cc(Sc2nc3ccccc3s2)c2nonc2c1[N+](=O)[O-],38,62,i,60,58,i,56,72,i
O=C(NCCCN1CCOCC1)C(=O)NCC1OCCN1S(=O)(=O)c1cc(F)ccc1F (stereo unspecified),i,i,nt,i,nt,nt,nt,nt,nt
Cc1ccc(C(=O)N2CCCC(CCC(=O)N3CCN(c4ccccn4)CC3)C2)cc1 (stereo unspecified),i,i,nt,i,nt,nt,nt,nt,nt
CN(C)/C=C1\SC(=S)N(c2ccc(Br)cc2)C1=O,73,131,i,176,i,nt,+,+,32
CCN1C/C(=C/c2cccs2)c2nc3ccccc3c(C(=O)O)c2C1,35,32,i,i,i,nt,nt,nt,34
CCC(=Nc1ccc(N)cc1)C1=C(O)C(C(=O)OC)C(C)(C)CC1=O (stereo unspecified),45.7,56.4,i,61.0,i,i,30.3,i,i
Cc1ccc(-c2cc(C(=O)O)c3cc(Br)ccc3n2)o1,37,62,i,75,93,i,i,44,i
Cc1c(NC=C(C#N)C#N)c(=O)n(-c2ccccc2)n1C,35.0,85.8,i,74.9,i,i,i,i,i
Nc1nnnn1/N=C/c1cc(Cl)cc(Cl)c1OCc1ccc(Cl)cc1Cl,i,i,i,i,i,i,nt,nt,nt
CCN(CC)c1ccc2c(Cl)cc(=O)oc2c1,i,i,i,i,i,i,nt,nt,nt
CC(C(=O)Nc1ccc([N+](=O)[O-])cc1Cl)N1CCN(S(=O)(=O)c2cccs2)CC1 (stereo unspecified),i,i,nt,i,nt,nt,nt,nt,nt
COc1cc(C[C@@H](C)[C@@H](C)Cc2ccc(O)c(OC)c2)ccc1O,i,nt,nt,nt,nt,nt,nt,nt,nt
CN1C(=O)c2ccc(N3CCCC3)cc2C1=O,36,48,i,63,i,i,47,55,i
O=C(O)c1ccc2c3c(ncnc13)-c1ccccc1C2=O,60,72,i,74,i,i,121,142,45
SMILES,GLD-1 RNA inh,BCLXL inh,Mcl1 Bid PPI,MCL1-BIM inh,Mcl1 Noxa PPI,Bim-Mcl-1,BCLXL inh confirm,MCL1 inh confirm,GLD1 RNA confirm
Oc1c(Br)cc(Br)cc1C=Nc1cccc2ncccc12,53.0,74.2,nt,72.6,nt,nt,42.6,54.5,i
Nc1n[nH]c2cc(=O)n(-c3cccc(C(F)(F)F)c3)nc12,39.2,43.2,i,60.4,i,i,38.2,53.7,i
CCC(C)NC(=O)CCn1ccc2cc(S(=O)(=O)N3CCCC3)ccc21 (stereo unspecified),i,i,nt,i,nt,nt,nt,nt,nt
c1ccc(-c2ccc3ccccc3n2)cc1,i,i,nt,i,nt,nt,nt,nt,nt
Cn1nc(-c2ccccc2)cc1NS(=O)(=O)c1ccc(C#N)cc1,60.8,99.7,i,96.9,i,nt,i,i,i
Cc1ccc(C)c(-n2c3nc(=O)[nH]c(=O)c-3cc3cc([N+](=O)[O-])ccc32)c1,59.5,76.0,i,86.7,i,i,50.7,74.0,i
C=CCN1C(=O)/C(=C\C=C2\N(C)c3ccccc3C2(C)C)SC1=S,i,i,i,i,i,i,nt,nt,nt
CCOC(=O)C1CCN(C(=O)C2(NC(=O)Nc3ccccc3Cl)CCCCC2)CC1,i,i,i,i,i,i,nt,nt,nt
CNC(=O)c1ccccc1S(=O)c1ccccc1C#N (stereo unspecified),i,i,i,i,i,i,nt,nt,nt
Nc1ccccc1C(=O)NC12CC3CC(CC(C3)C1)C2,i,i,nt,i,nt,nt,nt,nt,nt
CC1CCCN(c2nc3ccccc3nc2C(C#N)S(=O)(=O)c2ccccc2)C1 (stereo unspecified),55,77,i,69,i,i,i,i,i
CC(=O)c1ccc(OCC(C)C)c(CN2CCCCC2)c1,i,i,i,i,i,i,nt,nt,nt
COc1ccc(CCNC(=O)c2ccc(OC)c(OC)c2)cc1OC,i,i,nt,i,nt,nt,nt,nt,nt
CCc1ccc(NC(=O)c2noc3c2CCC3)cc1,i,i,i,i,i,i,nt,nt,nt
O=C(N/N=C/c1cccc(F)c1)c1ccc(Cl)cc1,i,i,i,i,i,i,nt,nt,nt
Cc1cccc(NS(=O)(=O)c2ccc(C(=O)NCC(c3ccco3)N(C)C)cc2)c1C (stereo unspecified),i,i,nt,i,nt,nt,nt,nt,nt
Cc1ccc(S(=O)(=O)C(C#N)c2nc3ccccc3nc2N2CCN(C)CC2)cc1 (stereo unspecified),i,i,i,i,i,i,nt,nt,nt
CCCCNc1c(N)n(CCCC)c(=O)[nH]c1=O,37,36,i,52,i,i,56,79,79
O=C1ON=C(c2ccccc2)/C1=C/c1ccc(O)cc1,i,i,nt,i,nt,nt,nt,nt,nt
N#Cc1c(SCC(=O)N2CCOCC2)nsc1SCC(=O)N1CCOCC1,50,66,i,76,i,i,i,i,i
CCOC(=O)N1CCN(C(=O)CNC(=O)c2nn(-c3ccc(OC)c(OC)c3)c(=O)c3ccccc23)CC1,i,i,nt,i,nt,nt,nt,nt,nt
CN(C)c1ccc(/C=N/NC(=O)CSc2ccccn2)cc1,i,i,i,i,i,nt,nt,nt,nt
O=C(CCl)N=c1sccn1Cc1ccc(Cl)cc1Cl,i,i,i,i,i,i,nt,nt,nt
